Experimental data from PubChem BioAssay AID602387 (Sanford-Burnham Center for Chemical Genomics, 2012).
The campaign covered roughly 2,300 compounds. About 30 (1%) were called active.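 Rule for the calls: active = activation of at least 30% at 10 µM; inactive = the rest.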 Only a sample is shown.

Assay: beacon detection-step fluorescence artefacts – biochemical, fluorescent molecular beacon, single concentration, artefact control for DNMT1 inhibitor project, confirmation (AID 602387);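 note: DNMT1 catalytic domain with a HinP1I cleavage step and a FAM/dabcyl DNA beacon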
Settings: DNMT1 molecular beacon spectral interference counterscreen, fluorescence 485/520; at 10 µM; hits give high values

| SMILES | activation (fluorescence interference) |
| --- | --- |
| Cc1ccc(N=C2NC(=O)/C(=C/C=C/c3ccco3)S2)cc1C | -1.63% (inactive) |
| CC(=O)Nc1ccccc1Sc1ccc2c3c(cccc13)C(=O)N(c1ccc(C)cc1)C2=O | 2.58% (inactive) |
| O=C(COc1ccc(/C=N/NC(=O)c2ccc(O)cc2)cc1)Nc1ccc([N+](=O)[O-])cc1 | -12.5% (inactive) |
| CC(=O)Nc1ccc(SCC(=O)NC(=O)c2ccc(Cl)cc2)cc1 | 4.23% (inactive) |
| O=C(Nc1nc(-c2ccco2)c(-c2ccco2)s1)c1ccco1 | 6.11% (inactive) |
| C=Cc1ccc(C(=O)N2CCCC(CCC(=O)N3CCN(c4ccccn4)CC3)C2)cc1 (stereo unspecified) | -0.29% (inactive) |
| c1ccc2cc3c(NCCN4CCOCC4)ccnc3cc2c1 | -0.48% (inactive) |
| CCCCCCc1cc2cc(-c3nnc(-c4ccccc4)o3)c(=O)oc2cc1O | -8.15% (inactive) |
| CCNC(=O)C1CCCN(C(=O)c2cc(F)ccc2C)CC1 (stereo unspecified) | 5% (inactive) |
| COc1ccc(Cc2nnc(NC(=O)Cc3cccs3)s2)cc1 | -0.3% (inactive) |
| C=C(C)C(=O)Nc1cccc(C2=NOC3(C2)C[C@H](C(N)=O)N(C(=O)C(c2ccccc2)c2ccccc2)C3)c1 (stereo partly specified) | -0.25% (inactive) |
| COc1cc(-c2nnc(NC(=O)CS(=O)(=O)c3ccc(Cl)cc3)o2)cc(OC)c1OC | 5.03% (inactive) |
| O=C(COC(=O)c1ccc(F)cc1F)Nc1ncccn1 | 3.67% (inactive) |
| O/N=C1\CC2(Cc3nonc31)OCCO2 | 2.87% (inactive) |
| Cc1ccc(CNC(=O)CSc2nnc3c(n2)[nH]c2ccc(F)cc23)cc1 | 3.05% (inactive) |
| CCN1CCN(Cc2nc3c(c(=O)n(C)c(=O)n3C)n2CC(=O)c2ccccc2)CC1 | 2.13% (inactive) |
| CN(C)/C=C(/C(=O)c1ccc(Cl)cc1)S(=O)(=O)c1ccccc1 | 1.79% (inactive) |
| O=C(Nc1cccc(F)c1)c1cc(-c2ccco2)nc2ccccc12 | 3.89% (inactive) |
| COc1ccc(C(=O)/C=C/c2ccc(-c3ccccc3)cc2)cc1CSCC(=O)O | -0.97% (inactive) |
| C=CC[C@@H](CC(=O)N[C@H](CO)Cc1ccccc1)C(=O)N[C@@H](COC(=O)[C@@H](CC=C)Cc1ccc(F)cc1)Cc1c[nH]c2ccccc12 | 10.2% (inactive) |
| CC(C)(C)N(Cc1ccccc1)C(=O)c1ccncc1 | 4.75% (inactive) |
| O=C(CCS(=O)(=O)c1ccc(Br)cc1)NCCc1ccc(Cl)cc1 | 1.71% (inactive) |
| COc1ccc(NC(=O)CCn2ccnc2)c(OC)c1 | 5.11% (inactive) |

| SMILES | activation (fluorescence interference) |
| --- | --- |
| COc1ccc(CC(=O)Nc2ccc(-c3nnc(-c4ccccc4)o3)cc2)cc1 | -2.31% (inactive) |
| COc1ccc(CC(=O)Nc2ccc(-c3nnc(-c4ccc(C)cc4)o3)cc2)cc1 | -5.84% (inactive) |
| CCc1nn(-c2cc(Oc3cccc4ccccc34)nc(-c3ccccc3)n2)c(N)c1C#N | 1.42% (inactive) |
| CN(Cc1nc2ccc(F)cc2[nH]1)Cc1nc(CC2CC2)no1 | 5.14% (inactive) |
| CC(Oc1ccccc1)C(=O)Nc1oc(-c2ccco2)c(-c2ccco2)c1C#N (stereo unspecified) | 0.87% (inactive) |
| COc1ccc(OC)c(NC(=O)c2cc(-c3cc(F)ccc3OCC3CCCO3)n[nH]2)c1 (stereo unspecified) | 7.7% (inactive) |
| COc1ccc(Cl)cc1NC(=O)CCS(=O)(=O)c1ccc(Br)cc1 | 3.16% (inactive) |
| COc1ccc(Br)cc1/C=N/Nc1ccc(S(=O)(=O)Nc2ccccc2C(=O)O)cc1[N+](=O)[O-] | -9.44% (inactive) |
| O=C(COC(=O)c1ccccc1O)NCc1ccco1 | 6.37% (inactive) |
| CC(C)(C)NC(=O)CSC(=Nc1ccccc1F)NC#N | 8.71% (inactive) |
| O=C(COC(=O)/C=C/c1cn(-c2ccccc2)nc1-c1cccnc1)Nc1ccc(Cl)cc1Cl | -2.13% (inactive) |
| Cc1ccc(C(=O)NNC(=O)c2cc3cc4ccccc4nc3s2)cc1 | 4.21% (inactive) |
| O=C(CN1CCCSc2ccccc21)N1CCN(S(=O)(=O)c2cccc(F)c2)CC1 | 2.83% (inactive) |
| Cc1ccc(Cc2cncc(O)c2)cc1S(=O)(=O)O | 5.41% (inactive) |
| Cc1nnc(N/N=C/c2cccs2)[nH]c1=O | 1.29% (inactive) |
| Cc1cc(O)c(C(=O)/C=C/c2c(F)c(F)c(F)c(F)c2F)c(=O)o1 | 6.03% (inactive) |
| c1ccc2cc3[nH]c(CN4CCCCC4)nc3cc2c1 | 5.49% (inactive) |
| CCOc1ccccc1/C=c1\sc2nc(-c3ccco3)nn2c1=O | 3.15% (inactive) |
| Cc1onc(-c2ccccc2)c1C(=O)Nc1ccccc1C#N | 3.12% (inactive) |
| Cc1ccc(-c2nnc(-c3ccc(NC(=O)c4cccs4)cc3)o2)cc1 | -3.03% (inactive) |
| Cc1cc2nc(-c3ccco3)c(Cc3cccc(F)c3)n2c(C)c1Br | 0.96% (inactive) |
| CC1CN(C(=O)c2ccccc2NS(=O)(=O)c2cccc([N+](=O)[O-])c2)CC(C)O1 (stereo unspecified) | 1.08% (inactive) |
| CCOc1cc(CN2CCCC(CO)(Cc3ccc(F)cc3F)C2)ccc1OC (stereo unspecified) | 4.08% (inactive) |
